PubChem BioAssay (NCATS)
Results filed as inconclusive are left out. The source made the active and inactive calls. Unless noted, calls come from the whole dose curve; as a rule, active = well fitted curve in the direction sought with a large enough effect; inconclusive = small, poorly fitted or top-dose-only effect, or another doubt; inactive = no such curve, though single readings can be large; an effect the other way counts as inactive or inconclusive.

Columns and labels:
[1] = biological target: Calcium and integrin-binding protein 1 (Homo sapiens) (UniProt Q99828); test: Primary qHTS for Identification of Calcium Integrin Binding Protein 1 (CIB1) Competitor (AID 1508620);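 note: GST tagged CIB1 binding a fluorescein labelled alphaIIb integrin peptide tracer; top concentration of the series differs between compounds; % is set by controls: 0 for no effect and ±100 for the full control effect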
Outline: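 Fluorescence polarization competition: CIB1-GST (1 uM final) preincubated with compound 15 min at room temperature, then FITC-labeled alphaIIb peptide (100 nM final) added for another 15 min. Polarization read at Ex 480/Em 540.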

[2] = biological target: Rap guanine nucleotide exchange factor 3 (Homo sapiens) (UniProt O95398); test: Confirmatory qHTS for antagonist of cAMP-regulated guanine nucleotide exchange factor 3 (EPAC1) (AID 1645880); note: nearly all actives have a fitted effect of over 55% in size; note: potency is the fitted concentration of half-maximal effect
Outline: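 Nucleotide exchange uses 100 nM EPAC1, 250 nM RAP1B-BODIPY-GDP and 50 uM GDP, with compounds in a concentration-titration series. After 5 min at room temperature, fluorescence (480 nm ex/540 nm em) is read every 5 min for 30 min. Data are normalized to control ATA and DMSO.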

[3] = biological target: Rap guanine nucleotide exchange factor 3 (Homo sapiens) (UniProt O95398); test: Confirmatory qHTS for agonist of cAMP-regulated guanine nucleotide exchange factor 3 (EPAC1) (AID 1645881);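 note: EPAC1 catalysed release of BODIPY-GDP from Rap1B seen as fluorescence loss; 100% = effect of cAMP agonist control; nearly all actives have a fitted effect of over 75% in size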
[4] = biological target: Rap guanine nucleotide exchange factor 4 (Homo sapiens) (UniProt Q8WZA2); test: Confirmatory qHTS for agonist of cAMP-regulated guanine nucleotide exchange factor 4 (EPAC2) (AID 1645884);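 note: nucleotide exchange releases bodipy-GDP from Rap1 and this lowers its fluorescence; % is set by controls: 0 for no effect and ±100 for the full control effect; nearly all actives have a fitted effect of over 65% in size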
[5] = biological target: Rap guanine nucleotide exchange factor 4 (Homo sapiens) (UniProt Q8WZA2); test: Confirmatory qHTS for antagonist of cAMP-regulated guanine nucleotide exchange factor 4 (EPAC2) (AID 1645885); note: nearly all actives have a fitted effect of over 25% in size; note: potency is the fitted concentration of half-maximal effect
[6] = biological target: Rap guanine nucleotide exchange factor 3 (Homo sapiens) (UniProt O95398); test: Counterscreen qHTS for antagonist of cAMP-regulated guanine nucleotide exchange factor 3 (EPAC1) (AID 1645888);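 note: fluorescence loss as bound BODIPY-GDP is released from Rap1B; % of control where 0% means no effect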
Outline: (§1)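 Measured: fluorescence of BODIPY-GDP bound to Rap1B, which falls as exchange proceeds. Conditions include 50 uM competing GDP, 5 and 30 min reads, and a later cAMP challenge for antagonist detection.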

[7] = biological target: Rap guanine nucleotide exchange factor 3 (Homo sapiens) (UniProt O95398); test: Counterscreen qHTS for agonist of cAMP-regulated guanine nucleotide exchange factor 3 (EPAC1) (AID 1645889); note: % of control where 0% means no effect; nearly all actives have a fitted effect of over 40% in size
Outline: as §1

[8] = biological target: Glutathione peroxidase 1 (Homo sapiens) (UniProt P07203); test: Primary qHTS Assay for Inhibitors of Recombinant Selenoprotein Glutathione Peroxidase 1 (GPX1) (AID 1845191); note: % is set by controls: 0 for no effect and ±100 for the full control effect; nearly all actives have a fitted effect of over 65% in size
Outline: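 Recombinant GPX1 (10 nM final) was preincubated with compound for 30 min at room temperature, then reacted with 1 mM GSH, 0.5 mM CHP, 0.5 mM NADPH and 100 nM glutathione reductase; NADPH fluorescence (340/450 nm) was read at 0 and 15 min.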

[9] = biological target: Tyrosine-protein kinase Yes (Homo sapiens) (UniProt P07947); test: qHTS for small molecule inhibitors of Yes1 kinase: Primary Screen (AID 686947); note: potency is the fitted concentration of half-maximal effect; nearly all actives have a fitted effect of over 60% in size
Outline: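 ADP-Glo luminescence readout; final 4 nM Yes1, 0.1 mM ATP, 0.3 mg/mL poly(E4Y), Tris pH 7.5, MgCl2, DTT, Brij-35. 20 min compound preincubation, 60 min reaction at RT. Normalized to DMSO wells with and without enzyme.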

[10] = qHTS for small molecule inhibitors of Yes1 kinase: Counter Assay (AID 686950);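 note: no kinase present so only ADP-Glo detection of a fixed ADP amount is tested; luminescence from ADP-Glo reporting ADP in a fixed ATP and ADP mixture; 0% = DMSO wells with ATP plus ADP and -100% = ATP-only wells without ADP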
Outline: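 Enzyme-free ADP-Glo interference check: compounds were preincubated 20 min in buffer, then an ATP/ADP mix (0.08 mM ATP, 0.02 mM ADP final) was added for 60 min at room temperature before two-step ADP-Glo luminescence detection.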

[11] = biological target: N-terminal Xaa-Pro-Lys N-methyltransferase 1 (Homo sapiens) (UniProt Q9BV86); test: Confirmatory qHTS for Inhibitors of N-terminal methyltransferase 1 (NTMT1): MTaseGlo Assay (AID 1645874); note: potency is the fitted concentration of half-maximal effect; nearly all actives have a fitted effect of over 65% in size
Outline: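 qHTS format: NTMT1 125 nM, SAM 100 uM, peptide SPKRIA 1 uM final; 15 min compound preincubation, 30 min reaction at room temperature. MTase-Glo luminescence.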

[12] = Primary qHTS for inhibitors of nuclear receptor binding SET domain protein 2 (NSD2) in an isogenic RCH-ACV NSD2 p.E1099K mutant (9B) (AID 1645876); note: % is set by controls: 0 for no effect and ±100 for the full control effect; nearly all actives have a fitted effect of over 70% in size
[13] = AP1 Signaling Pathway (AID 357; active = well fitted curve in either direction with a large enough effect, not every such curve was filed as active;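 note: ME-180 reporter cells stimulated with EGF at its EC50 level; % is set by controls: 0 for no effect and ±100 for the full control effect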); conditions: ME-180 (cervical carcinoma) AP-1-bla reporter, EGF-induced, beta-lactamase ratio, 5 h; at 7.69 µM (top of the series) unless noted
Outline: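 A ratiometric CCF4 readout (405 nm excitation; 460 and 530 nm emission) quantified AP-1-driven beta-lactamase in ME-180 cells after 5 h with compound and EC50 EGF; AC50 values were derived for activators and inhibitors.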

[14] = NFAT Signaling Pathway (AID 444; active = well fitted curve in either direction with a large enough effect, not every such curve was filed as active;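 note: carbachol stimulus at about its EC50 of 1 µM final; % is set by controls: 0 for no effect and ±100 for the full control effect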); conditions: Jurkat NFAT-bla M1, carbachol, beta-lactamase ratio, 5 h; at 7.69 µM (top of the series) unless noted
Outline: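 Jurkat cells carrying an NFAT-driven β-lactamase reporter and co-transfected muscarinic M1 receptor were treated with compound plus carbachol (1 uM final, an EC50 level) for 5 h at 37 °C. CCF4 loading followed for 1 h at RT; 460/530 nm ratio gave %activity.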

[15] = biological target: Glucocorticoid receptor (Homo sapiens) (UniProt P04150); test: GR-GFP Redistribution (AID 450;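 active = compounds whose dose series gives a full or clear partial fitted curve of increased nuclear translocation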; note: potency is the fitted concentration of half-maximal effect); conditions: U2OS GR-GFP nuclear translocation, laser cytometry, 2 h
[16] = biological target: Mitogen-activated protein kinase 10 (Mus musculus) (UniProt Q61831); test: JNK3 AlphaScreen Assay (AID 530; active = well fitted curve in either direction with a large enough effect, not every such curve was filed as active;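 note: kinase came from lysate of stimulated human HepG2 cells; signal reports phosphorylation of biotinylated GST-cJun 1-79 at Ser73 with 10 µM ATP; % is set by controls: 0 for no effect and ±100 for the full control effect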)
Outline: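 JNK3 came from HepG2 lysates pre-activated with IL-1beta and TNF-alpha and phosphorylated biotinylated GST-cJun (1-79) at 10 uM ATP, pH 7.6, room temperature. Compounds were titrated. AlphaScreen signal used anti-phospho-cJun (Ser73) antibody.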

Chain of Rap guanine nucleotide exchange factor 3 (Homo sapiens) (O95398 whole entry, looked up): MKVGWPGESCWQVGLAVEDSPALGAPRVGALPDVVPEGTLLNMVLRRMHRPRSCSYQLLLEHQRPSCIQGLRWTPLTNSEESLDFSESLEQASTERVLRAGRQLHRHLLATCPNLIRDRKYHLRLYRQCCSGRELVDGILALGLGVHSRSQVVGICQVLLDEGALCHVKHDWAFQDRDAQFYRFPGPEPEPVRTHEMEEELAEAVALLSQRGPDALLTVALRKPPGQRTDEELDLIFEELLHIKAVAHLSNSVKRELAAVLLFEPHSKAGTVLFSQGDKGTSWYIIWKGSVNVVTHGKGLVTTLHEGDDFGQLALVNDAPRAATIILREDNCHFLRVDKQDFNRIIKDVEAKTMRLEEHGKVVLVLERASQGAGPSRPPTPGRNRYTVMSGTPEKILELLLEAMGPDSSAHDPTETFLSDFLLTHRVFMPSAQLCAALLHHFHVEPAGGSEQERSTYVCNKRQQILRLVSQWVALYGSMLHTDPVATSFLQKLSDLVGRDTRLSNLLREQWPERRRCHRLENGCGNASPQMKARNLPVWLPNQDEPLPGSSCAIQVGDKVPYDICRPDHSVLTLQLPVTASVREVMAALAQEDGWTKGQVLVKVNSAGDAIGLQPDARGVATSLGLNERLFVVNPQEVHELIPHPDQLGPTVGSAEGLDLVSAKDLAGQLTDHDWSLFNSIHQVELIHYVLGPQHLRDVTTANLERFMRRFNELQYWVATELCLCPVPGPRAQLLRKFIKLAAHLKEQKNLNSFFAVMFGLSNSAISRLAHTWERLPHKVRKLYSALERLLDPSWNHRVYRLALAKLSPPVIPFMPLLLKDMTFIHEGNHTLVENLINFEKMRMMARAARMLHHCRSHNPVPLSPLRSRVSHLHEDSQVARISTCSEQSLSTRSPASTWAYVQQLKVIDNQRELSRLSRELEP
Chain of Calcium and integrin-binding protein 1 (Homo sapiens) (Q99828 whole entry, looked up): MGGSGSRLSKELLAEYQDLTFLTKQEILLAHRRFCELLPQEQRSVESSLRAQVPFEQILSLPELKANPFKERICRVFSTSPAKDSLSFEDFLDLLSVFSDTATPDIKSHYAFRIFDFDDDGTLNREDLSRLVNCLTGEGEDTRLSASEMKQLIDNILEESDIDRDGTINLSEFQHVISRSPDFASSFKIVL
Chain of Rap guanine nucleotide exchange factor 4 (Homo sapiens) (Q8WZA2 whole entry, looked up): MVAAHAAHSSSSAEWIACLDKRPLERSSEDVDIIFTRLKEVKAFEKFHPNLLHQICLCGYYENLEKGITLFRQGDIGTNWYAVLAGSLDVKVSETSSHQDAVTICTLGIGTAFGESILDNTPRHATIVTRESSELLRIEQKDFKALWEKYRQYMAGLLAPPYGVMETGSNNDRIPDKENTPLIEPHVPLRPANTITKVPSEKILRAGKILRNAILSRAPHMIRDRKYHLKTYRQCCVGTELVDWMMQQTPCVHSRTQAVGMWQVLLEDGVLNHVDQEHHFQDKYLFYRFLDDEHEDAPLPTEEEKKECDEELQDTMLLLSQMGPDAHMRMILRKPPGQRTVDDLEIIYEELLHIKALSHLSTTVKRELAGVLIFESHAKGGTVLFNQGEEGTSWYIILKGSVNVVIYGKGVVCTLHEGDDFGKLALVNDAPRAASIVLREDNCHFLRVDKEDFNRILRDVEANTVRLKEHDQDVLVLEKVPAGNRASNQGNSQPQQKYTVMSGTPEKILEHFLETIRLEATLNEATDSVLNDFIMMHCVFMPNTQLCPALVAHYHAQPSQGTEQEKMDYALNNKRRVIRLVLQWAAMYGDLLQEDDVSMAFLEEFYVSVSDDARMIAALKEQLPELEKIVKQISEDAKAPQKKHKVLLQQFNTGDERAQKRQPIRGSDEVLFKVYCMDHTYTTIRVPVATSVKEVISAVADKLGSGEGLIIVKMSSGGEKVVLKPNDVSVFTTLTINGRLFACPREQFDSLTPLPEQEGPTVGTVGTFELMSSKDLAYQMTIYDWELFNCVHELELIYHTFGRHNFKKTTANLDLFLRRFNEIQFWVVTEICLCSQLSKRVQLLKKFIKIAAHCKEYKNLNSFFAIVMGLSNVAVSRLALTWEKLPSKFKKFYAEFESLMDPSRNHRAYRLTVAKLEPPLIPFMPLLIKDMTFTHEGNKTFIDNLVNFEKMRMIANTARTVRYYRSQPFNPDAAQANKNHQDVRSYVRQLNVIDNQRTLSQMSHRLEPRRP
Chain of Glutathione peroxidase 1 (Homo sapiens) (P07203 whole entry, looked up): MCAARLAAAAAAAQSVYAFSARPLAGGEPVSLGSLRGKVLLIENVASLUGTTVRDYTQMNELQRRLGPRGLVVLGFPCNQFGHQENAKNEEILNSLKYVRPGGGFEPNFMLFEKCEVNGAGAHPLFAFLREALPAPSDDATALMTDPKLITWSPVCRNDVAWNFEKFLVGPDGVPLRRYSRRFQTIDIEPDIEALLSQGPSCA
Chain of N-terminal Xaa-Pro-Lys N-methyltransferase 1 (Homo sapiens) (Q9BV86 whole entry, looked up): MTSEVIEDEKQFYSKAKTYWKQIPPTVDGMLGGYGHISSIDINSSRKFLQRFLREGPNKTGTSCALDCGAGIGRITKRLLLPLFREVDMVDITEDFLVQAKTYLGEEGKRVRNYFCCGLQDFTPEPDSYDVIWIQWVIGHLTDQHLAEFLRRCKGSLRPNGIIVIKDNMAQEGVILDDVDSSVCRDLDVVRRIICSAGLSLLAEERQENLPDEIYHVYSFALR
Chain of Tyrosine-protein kinase Yes (Homo sapiens) (P07947 whole entry, looked up): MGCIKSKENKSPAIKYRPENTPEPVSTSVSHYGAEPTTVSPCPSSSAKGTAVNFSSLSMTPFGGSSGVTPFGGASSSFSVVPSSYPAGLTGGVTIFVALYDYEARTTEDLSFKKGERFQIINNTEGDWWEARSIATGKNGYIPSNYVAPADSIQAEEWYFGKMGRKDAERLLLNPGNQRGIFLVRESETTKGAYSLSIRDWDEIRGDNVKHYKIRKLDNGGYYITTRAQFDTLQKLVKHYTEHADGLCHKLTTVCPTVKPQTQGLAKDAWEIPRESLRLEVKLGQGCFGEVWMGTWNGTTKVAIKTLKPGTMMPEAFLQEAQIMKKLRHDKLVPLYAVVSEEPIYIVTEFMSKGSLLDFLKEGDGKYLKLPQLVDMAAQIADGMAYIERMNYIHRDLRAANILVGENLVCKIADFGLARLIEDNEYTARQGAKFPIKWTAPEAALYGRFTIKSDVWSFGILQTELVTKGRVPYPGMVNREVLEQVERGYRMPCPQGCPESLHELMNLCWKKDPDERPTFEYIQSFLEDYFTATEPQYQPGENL
Chain of Glucocorticoid receptor (Homo sapiens) (P04150 whole entry, looked up): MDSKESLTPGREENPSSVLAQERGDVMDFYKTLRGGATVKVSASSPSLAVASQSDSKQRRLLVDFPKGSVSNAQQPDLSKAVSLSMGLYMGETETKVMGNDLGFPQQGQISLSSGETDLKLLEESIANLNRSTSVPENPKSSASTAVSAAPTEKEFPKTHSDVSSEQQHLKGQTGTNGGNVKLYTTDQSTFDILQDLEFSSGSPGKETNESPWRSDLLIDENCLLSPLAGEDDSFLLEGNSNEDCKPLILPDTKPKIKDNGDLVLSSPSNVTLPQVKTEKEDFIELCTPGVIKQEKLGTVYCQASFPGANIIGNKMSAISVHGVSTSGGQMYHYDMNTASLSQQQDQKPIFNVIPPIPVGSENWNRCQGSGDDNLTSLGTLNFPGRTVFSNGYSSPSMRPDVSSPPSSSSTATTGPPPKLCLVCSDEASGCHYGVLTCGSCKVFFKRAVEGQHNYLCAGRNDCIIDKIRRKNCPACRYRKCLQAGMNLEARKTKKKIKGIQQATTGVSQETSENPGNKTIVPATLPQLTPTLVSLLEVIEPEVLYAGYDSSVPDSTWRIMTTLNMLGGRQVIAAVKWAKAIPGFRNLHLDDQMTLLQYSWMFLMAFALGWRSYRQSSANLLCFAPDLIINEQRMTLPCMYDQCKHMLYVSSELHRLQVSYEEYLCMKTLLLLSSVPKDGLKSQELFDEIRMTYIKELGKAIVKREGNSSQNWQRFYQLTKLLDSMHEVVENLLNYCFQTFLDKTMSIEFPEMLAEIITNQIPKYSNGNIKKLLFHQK

CCC(=O)NC(c1cccs1)c1cc(Cl)c2ccccc2c1O (stereo not drawn)
inactive: Potency [1] | Potency [2] | outcome [3] | activation [4] 0.826% [at 17.1 µM] | activity change, negative = inhibition [5] -13.9% [at 12.7 µM] | outcome [6] | activation [7] 29.3% [at 30.8 µM]

CC(=O)NC(c1ccco1)c1cc(Cl)c2ccccc2c1O (stereo not drawn)
inactive: Potency [1] | Potency [2] | outcome [3] | activation [4] 3.62% [at 17.1 µM] | outcome [6]

COC(=N)c1nc2ccc3ncnc(Nc4ccc(F)cc4Br)c3c2s1
inactive: Potency [1] | Potency [8]

O=C1Nc2ccc(C(=O)c3ccco3)cc2/C1=C/c1cc(Cl)c(O)c(Cl)c1
inactive: outcome [10] | Potency [1]
active: Potency [9] 0.463 µM | Potency [11] 2.4 µM

CC(=O)NC(c1cccs1)c1cc(Cl)c2ccccc2c1O (stereo not drawn)
inactive: Potency [1] | Potency [2] | outcome [3] | outcome [4]
active: Potency [5] 12 µM

COc1ccc(N2C(=O)c3ccccc3C2=O)cc1
inactive: Potency [1] | Potency [2] | outcome [3] | outcome [4] | Potency [5] | outcome [6] | outcome [7]

O=C1CCc2cc(S(=O)(=O)Nc3cccc(Cl)c3)ccc2N1
inactive: Potency [1] | Potency [12] | Potency [8]

CCN(CC)C(=O)CC(c1ccc2c(c1)OCO2)c1c(O)cc(OC)cc1OC (stereo not drawn)
inactive: Potency [1] | Potency [2] | outcome [3] | outcome [4] | Potency [5] | outcome [6]

CC(=O)Nc1sc2c(c1-c1ccc3scnc3c1)CCNC2
inactive: Potency [1]
active: Potency [11] 44.7 µM

COc1ccc(-n2c(C)c(C(C)=O)c3cc(O)ccc32)cc1
inactive: activity change, negative = inhibition [13] -14.7% [at 17.2 µM] | activity change, negative = inhibition [14] 1.89% [at 17.2 µM] | Potency [15] > 20.6 µM | Potency [1]

Cc1nc(NC2CCCCC2)c2nc(-c3ccccc3)n(CCCN(C)C)c2n1
inactive: outcome [16] | Potency [1]

O=C(CSc1nc2ccccc2n1CCc1ccccc1)c1ccc(O)c(O)c1
active: Potency [2] 6.01 µM
inactive: Potency [1] | outcome [3] | Potency [5] | outcome [6] | outcome [7]
